Calls of active or inactive are those of the source. The calls were made as follows: active = hit-call score of the fitted dose curve at least 0.9, where 1 is the maximum; inactive = score below 0.9.
target: Hypoxia-inducible factor 1-alpha (Homo sapiens) (UniProt Q16665); assay: ATG_HIF1a_CIS: Attagene CIS-FACTORIAL HepG2 Assay for human Hypoxia Inducible Factor 1 (HIF1A) (AID 2282951); settings: HepG2 Attagene cis-factorial HIF1a reporter transcription; actives raise or lower the signal
Experimental: ATG_CIS is a cell-based, multiplexed-readout assay that uses HepG2, a human liver cell line, with measurements taken at 24 hours after chemical dosing in a 24-well plate.ATG_HIF1a_CIS is one of 52 assay component(s) measured or calculated from the ATG_CIS assay. It is designed to make measurements of mRNA induction, a form of inducible reporter, as detected with fluorescence intensity signals by Reverse transcription polymerase chain reaction (RT-PCR) and Capillary electrophoresis technology.Data from the assay component ATG_HIF1a_CIS was analyzed into 1 assay endpoint. This assay endpoint, ATG_HIF1a_CIS, was analyzed with bidirectional fitting relative to DMSO as the negative control and baseline of activity. Using a type of inducible reporter, measures of mRNA for gain or loss-of-signal activity can be used to understand the reporter gene at the transcription factor-level as they relate to the gene HIF1A. Furthermore, this assay endpoint can be referred to as a primary readout, because this assay has produced multiple assay endpoints where this one serves a reporter gene function. To generalize the intended target to other relatable targets, this assay endpoint is annotated to the dna binding intended target family, where the subfamily is basic helix-loop-helix protein.
Human liver HepG2 cells are transiently transfected with multiple reporter transcription units (MRTUs) in 6-well plates using FuGene 6 reagent (Roche; 3 ml FuGene/1 mg DNA). The MRTU constructs are regulated by a cis-regulating element (promoter). […] A major difference between the CIS and TRANS system is that in CIS activities of endogenous TFs are measured, whereas the TRANS assay evaluates changes in activities of exogenous, chimeric NR-Gal4 proteins. […] At the end of 24 hour incubation, total RNA was isolated using TriZol reagent (Invitrogen). The isolated RNA is then reverse-transcribed using oligo(dT) primer and Mo-MLV reverse transcriptase (Invitrogen) with DNAse I (Ambion) treatment for 30 min. The one-tenth of the produced cDNA was amplified by PCR using Taq DNA polymerase (Invitrogen) and two reporter sequence-specific primers. The PCR products were fluorescently labeled by primer extension with 6-arboxyfluorescein (6-FAM) 5'-labeled reporter sequence-specific primer (2 min at 95 C, 20 s at 68 C and 10 min at 72 C) and these products were digested with 5U of HpaI (New England Biolabs) for 2h at 37 C. The fragments were purified using Qiaquick PCR columns (Qiagen), analyzed on an ABI 3130xL genetic analyzer (Applied Biosystems) with peak positions identified by using a set of X-rhodamine (ROX)-labeled MapMarker1000 molecular weight standards (BioVentures). The raw capillary electrophoresis data was processed using Attagraph software (Attagene).

Sequence of Hypoxia-inducible factor 1-alpha (Homo sapiens) (Q16665 whole entry, looked up): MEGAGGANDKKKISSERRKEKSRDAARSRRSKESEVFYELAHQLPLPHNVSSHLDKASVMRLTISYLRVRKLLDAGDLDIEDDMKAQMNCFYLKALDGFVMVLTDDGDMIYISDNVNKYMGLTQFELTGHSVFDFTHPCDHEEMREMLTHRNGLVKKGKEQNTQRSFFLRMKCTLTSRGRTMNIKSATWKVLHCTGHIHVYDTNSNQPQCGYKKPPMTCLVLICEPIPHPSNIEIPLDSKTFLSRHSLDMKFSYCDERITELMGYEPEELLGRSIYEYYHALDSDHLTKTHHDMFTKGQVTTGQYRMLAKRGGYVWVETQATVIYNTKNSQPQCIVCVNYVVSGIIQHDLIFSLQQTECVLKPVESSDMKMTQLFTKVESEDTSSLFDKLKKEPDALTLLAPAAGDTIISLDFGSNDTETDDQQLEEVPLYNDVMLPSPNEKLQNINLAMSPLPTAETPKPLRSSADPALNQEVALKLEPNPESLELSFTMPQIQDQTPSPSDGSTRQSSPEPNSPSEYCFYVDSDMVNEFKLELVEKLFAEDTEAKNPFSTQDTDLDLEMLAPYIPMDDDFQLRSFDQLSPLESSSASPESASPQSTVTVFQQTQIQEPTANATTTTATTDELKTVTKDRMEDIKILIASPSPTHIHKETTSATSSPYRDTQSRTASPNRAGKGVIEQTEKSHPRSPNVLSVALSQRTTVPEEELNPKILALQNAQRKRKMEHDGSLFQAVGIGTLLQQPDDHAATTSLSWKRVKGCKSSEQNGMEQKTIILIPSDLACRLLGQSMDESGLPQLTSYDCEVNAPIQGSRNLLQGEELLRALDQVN

| SMILES | outcome | AC50 |
| --- | --- | --- |
| CCCSP(=O)(OCC)SCCC | inactive |  |
| CNc1cnn(-c2cccc(C(F)(F)F)c2)c(=O)c1Cl | inactive |  |
| CC(C)[C@H](C(=O)O[C@H](C#N)c1cccc(Oc2ccccc2)c1)c1ccc(Cl)cc1 | inactive |  |
| CCC(=NOC/C=C/Cl)C1=C(O)CC(C2CCOCC2)CC1=O (stereo not given) | inactive |  |
| CCOP(=O)(NC(C)C)Oc1ccc(SC)c(C)c1 (stereo not given) | inactive |  |
| CCOP(=O)(OCC)Oc1cc(C)nc(C(C)C)n1 | inactive |  |
| CCNc1nc(Cl)nc(NC(C)(C)C#N)n1 | inactive |  |
| CC(Oc1cccc(Cl)c1)C(=O)O (stereo not given) | inactive |  |
| COc1ccc(C(=CC(=O)N2CCOCC2)c2ccc(Cl)cc2)cc1OC |  | 25.5 µM (active) |
| C#CCC1=C(C)C(OC(=O)C2C(C=C(C)C)C2(C)C)CC1=O (stereo not given) |  | 50 µM (active) |
| CCCCOC(=O)[C@@H](C)Oc1ccc(Oc2ccc(C#N)cc2F)cc1 | inactive |  |
| CCc1cnc(C2=NC(C)(C(C)C)C(=O)N2)c(C(=O)O)c1 (stereo not given) | inactive |  |
| CCOP(=S)(OCC)OC(Cl)C(Cl)(Cl)Cl (stereo not given) | inactive |  |
| CCCCN(CC)c1c([N+](=O)[O-])cc(C(F)(F)F)cc1[N+](=O)[O-] | inactive |  |
| CC(C)=CC1C(C(=O)OCN2C(=O)C3=C(CCCC3)C2=O)C1(C)C (stereo not given) |  | 50 µM (active) |
| CNC(=O)ON=C(C)SC | inactive |  |
| C=C(C)[C@H]1Cc2c(ccc3c2O[C@@H]2COc4cc(OC)c(OC)cc4[C@@H]2C3=O)O1 |  | 0.0274 µM (active) |
| CC(C)N(C(=O)SCC(Cl)=C(Cl)Cl)C(C)C | inactive |  |
| CC(COc1ccc(Oc2ccccc2)cc1)Oc1ccccn1 (stereo not given) | inactive |  |
| COP(=O)(NC(C)=O)SC (stereo not given) | inactive |  |

| SMILES | outcome | AC50 |
| --- | --- | --- |
| CCOC(=O)CC(SP(=O)(OC)OC)C(=O)OCC (stereo not given) | inactive |  |
| CCOP(=S)(OCC)Oc1ccc([N+](=O)[O-])cc1 | inactive |  |
| CNC(=O)ON=C(SC)C(=O)N(C)C | inactive |  |
| CCCCSP(=O)(SCCCC)SCCCC | inactive |  |
| O=[N+]([O-])c1cc(C(F)(F)F)c(Cl)c([N+](=O)[O-])c1Nc1ncc(C(F)(F)F)cc1Cl | inactive |  |
| CN(C)C(=O)Nc1cccc(C(F)(F)F)c1 | inactive |  |
| CON=C(C(=O)OC)c1ccccc1CON=C(C)c1cccc(C(F)(F)F)c1 | inactive |  |
| CCC(CC)Nc1c([N+](=O)[O-])cc(C)c(C)c1[N+](=O)[O-] | inactive |  |
| CCOP(=S)(OCC)Oc1ccc2c(C)c(Cl)c(=O)oc2c1 | inactive |  |
| FC(F)C(F)(F)OCC(Cn1cncn1)c1ccc(Cl)cc1Cl (stereo not given) |  | 75.4 µM (active) |
| C[N+]1(C)CCCCC1 | inactive |  |
| O=c1ccc(=O)[nH][nH]1 | inactive |  |
| COP(=O)(OC)OC(Br)C(Cl)(Cl)Br (stereo not given) | inactive |  |
| CCC(=O)Nc1ccc(Cl)c(Cl)c1 | inactive |  |
| O=C(O)c1cc(Oc2ccc(C(F)(F)F)cc2Cl)ccc1[N+](=O)[O-] | inactive |  |
| CSc1nc(NC(C)C)nc(NC(C)C)n1 | inactive |  |
| S=C1NCCN1 | inactive |  |
| Cc1cc(C2CC2)nc(Nc2ccccc2)n1 |  | 50 µM (active) |
| COP(=O)(OC)SCn1c(=O)oc2cc(Cl)cnc21 | inactive |  |
| CCOC(=O)COc1cc(-c2nn(C)c(OC(F)F)c2Cl)c(F)cc1Cl | inactive |  |

From PubChem BioAssay (EPA / NIEHS)
